In PubChem BioAssay (NCATS):
Records with an inconclusive call do not appear. Activity calls are given as the source filed them. The call rests on the fitted dose curve; in most records, active means well fitted curve in the direction sought with a large enough effect; inconclusive means small, poorly fitted or top-dose-only effect, or another doubt; inactive means no such curve, though single readings can be large; an effect the other way counts as inactive or inconclusive.

Columns and labels:
[1] = Cellular Toxicity (caspase-3) Mesangial (AID 660); conditions: mesangial cells, normalized: DMSO 0%, 100 µM tamoxifen 100%; at 91.7 µM (top of the series);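 further: cells exposed to compound for 16 h before the caspase read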
In short: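 Human renal glomerular mesangial cells (1000/well) were treated with compounds for 16 h at 37 °C in complete medium, then caspase 3/7 activity was read by Caspase-Glo luminescence. Data were normalized to DMSO and 100 uM tamoxifen; AC50 from Hill fits.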

[2] = Cellular Toxicity (caspase-3) SK-N-SH (AID 661);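 further: 0% = DMSO basal and 100% = 10 µM staurosporine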
In short: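 SK-N-SH human neuroblastoma cells (1500/well) were treated with compounds for 16 hr at 37 °C in complete medium; caspase 3/7 activity was read by Caspase-Glo luminescence. AC50 came from Hill fits of data normalized to DMSO and 10 uM staurosporine.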

[3] = Cellular Toxicity (caspase-3) H-4-II-E (AID 663); conditions: H-4-II-E rat hepatoma, scaled: DMSO 0%, 100 µM tamoxifen 100%; at 92.2 µM (top of the series);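 further: cells exposed to compound for 16 hr before readout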
In short: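 Apoptosis induction is scored as increased luminescence from caspase 3/7 substrate cleavage in rat hepatoma H-4-II-E cells exposed to compound for 16 hr. Activity is scaled between DMSO and 100 uM tamoxifen.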

[4] = Cellular Toxicity (caspase-3) Hek293 (AID 664); conditions: HEK293 caspase-3 activation, DMSO = 0%, 100 µM tamoxifen = 100%; at 92.2 µM (top of the series);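 further: cells exposed to compound for 16 h at 37 °C before readout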
In short: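 HEK293 cells were exposed to compounds in complete medium for 16 hr at 37 °C, then caspase-3/7 activity was read by Caspase-Glo 3/7 luminescence after 20 min at room temperature. Data normalized to DMSO and 100 uM tamoxifen; AC50 from Hill fits.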

[5] = Cellular Toxicity (caspase-3) N2a (AID 665);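 further: compound exposure lasted 16 h at 37 °C before readout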
In short: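 Mouse N2a neuroblastoma cells (1500/well) were treated with compounds for 16 h at 37 °C, then caspase-3/7 activity was read by Caspase-Glo luminescence after 1 h at room temperature. Data were normalized to DMSO and 10 uM staurosporine; AC50 from Hill fits.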

[6] = Cellular Toxicity (caspase-3) Renal Proximal Tubule (AID 667); conditions: Potency: caspase-3 activation;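 further: cells exposed to compound for 16 hours at 37 °C before detection; 0% = DMSO basal and 100% = 10 µM staurosporine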
In short: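 In qHTS format, rat primary proximal tubule cells seeded at 1000 per well are exposed to compounds for 16 hours at 37 °C. An increase in Caspase-Glo 3/7 luminescence indicates caspase activation.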

[7] = biological target: Cytochrome P450 3A4 (Homo sapiens) (UniProt P08684); assay: qHTS Assay for Inhibitors and Substrates of Cytochrome P450 3A4 (AID 884); further: on the % scale 0 is the no-effect control and ±100 the full control effect; nearly all actives have a fitted effect of over 50% in size
In short: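 20 nM human CYP3A4 with 25 uM Luciferin-PPXE (at KM) in 200 mM KPO4, preincubated 10 min with compound; NADPH regeneration started a 60 min RT reaction. Luciferin detected by luminescence, normalized to 57 uM ketoconazole as full inhibition.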

[8] = Cell Viability - LYMP2-001 (AID 921);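 further: 0% = DMSO only and full inhibition = tetraoctylammonium bromide control wells; nearly all actives have a fitted effect of over 70% in size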
In short: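 qHTS, 1536-well; lymphoblastoid cells, 24 hr compound, 37 C; ATP by CellTiter-Glo, 30 min RT; luminescence; Hill-fit AC50.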

[9] = MultiTox-Fluor Cytotoxicity Assay - LYMP1-001 - Dead Cells (AID 946)
In short: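 Seed 2500 LYMP1-001 cells/well, incubate 5 hr at 37 C; add compound, 16 hr at 37 C; add MultiTox-Fluor reagent, 60 min RT; read dead-cell fluorescence Ex/Em=485/520. Normalize to DMSO and 15 uM tetraoctylammonium bromide.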

[10] = MultiTox-Fluor Cytotoxicity Assay - LYMP1-001 - Live Cells (AID 947);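 further: 0% = DMSO only and full inhibition = tetraoctylammonium bromide control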
[11] = Cell Viability - LYMP1-002 - Assay at 16 hr (AID 948);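 further: 0% = DMSO alone and full effect = 92 µM tetraoctylammonium bromide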
In short: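 Acute cytotoxicity is scored as a concentration-dependent fall in intracellular ATP in a human lymphoblastoid line (LYMP1-002) after 16 hr compound exposure at 37 C, measured by luciferase luminescence.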

[12] = MultiTox-Fluor Cytotoxicity Assay - LYMP1-002 - Live Cells (AID 955); further: on the % scale 0 is the no-effect control and ±100 the full control effect
In short: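 Human lymphoblastoid LYMP1-002 cells, 2500/well in complete medium, rested 5 hr at 37 C, then exposed to compounds for 16 hr at 37 C. Live-cell protease cleavage of GF-AFC read by fluorescence (Ex/Em 405/510) after 60 min at room temperature; AC50 from Hill fits.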

[13] = MultiTox-Fluor Cytotoxicity Assay - LYMP1-002 - Dead Cells (AID 960); further: nearly all actives have a fitted effect of over 60% in size
In short: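 Human lymphoblastoid cells (LYMP1-002), 2500/well in complete medium, were exposed to compounds for 16 hr at 37 C. Dead-cell protease activity was read as bis-AAF-R110 fluorescence (Ex/Em 485/520), normalized to DMSO and 15 uM tetraoctylammonium bromide; AC50 from Hill fits.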

[14] = MultiTox-Fluor Cytotoxicity Assay - LYMP1-003 - Dead Cells (AID 961); further: nearly all actives have a fitted effect of over 70% in size
In short: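 LYMP1-003 lymphoblastoid, 2500 cells/well, 5 hr settle then 16 hr cpd at 37 C; MultiTox-Fluor reagent 60 min RT; Ex/Em 485/520 dead-cell signal; norm. DMSO = 0%, 15 uM tetraoctylammonium bromide = 100%; Hill AC50.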

[15] = MultiTox-Fluor Cytotoxicity Assay - LYMP1-003 - Live Cells (AID 962);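 further: 0% = DMSO only and full loss = 92 µM tetraoctylammonium bromide; cytotoxic hits lower the live-cell protease signal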
In short: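 LYMP1-003 human lymphoblastoid cells (2500/well) in complete medium were preincubated 5 hr at 37 C, then exposed to compounds for 16 hr at 37 C. Live-cell protease cleavage of GF-AFC read by fluorescence (Ex/Em 405/510); AC50 from Hill fits.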

[16] = Cell Viability - LYMP1-003 - Assay at 24 hr (AID 963);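 further: plate controls were DMSO only for no effect and tetraoctylammonium bromide positive control for full effect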
In short: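 Human lymphoblastoid LYMP1-003 cells (2500/well) were rested 5 hr at 37 C, then exposed to compounds in complete medium for 24 hr at 37 C. Cellular ATP was quantified by CellTiter-Glo luminescence, and AC50 values came from Hill fits of concentration-response data.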

[17] = Cell Viability - LYMP1-003 - Assay at 40 hr (AID 964); further: on the % scale 0 is the no-effect control and ±100 the full control effect; nearly all actives have a fitted effect of over 60% in size
In short: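 Human lymphoblastoid LYMP1-003 cells, 2500/well in complete medium, rested 5 hr at 37 C, then exposed to compounds for 40 hr at 37 C. Viability read as intracellular ATP by CellTiter-Glo luminescence; AC50 from Hill fits of concentration-response data.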

[18] = Cell Viability - LYMP2-003 (AID 965);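 further: cells exposed to compounds for 24 h before reading; 0% = DMSO only and full effect = 92 µM tetraoctylammonium bromide; nearly all actives have a fitted effect of over 50% in size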
In short: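 Acute cytotoxicity is scored as a concentration-dependent drop in intracellular ATP, measured by luciferase luminescence in human lymphoblastoid cells treated for 24 hours at 37 C. AC50 values derive from Hill-equation modelling.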

[19] = biological target: Cytochrome P450 3A4 (Homo sapiens) (UniProt P08684); assay: qHTS Assay for Activators of Cytochrome P450 3A4 (AID 885); further: nearly all actives have a fitted effect of over 65% in size
In short: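 Steps: enzyme/substrate mix dispensed; compound added, 10 min RT; NADPH regeneration solution added, 60 min RT; luciferin detection buffer stops reaction; 20 min later luminescence measured.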

[20] = Cellular Toxicity (caspase-3) NIH 3T3 (AID 666);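 further: caspase signal read after 16 h compound exposure; 0% = DMSO basal and 100% = 100 µM tamoxifen stimulation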
In short: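 Mouse NIH 3T3 fibroblasts (1000 cells/well) were treated with compound for 16 hr at 37°C in complete medium; caspase-3/7 activity was read by Caspase-Glo luminescence. Normalized to DMSO and 100 uM tamoxifen; AC50 from Hill fits.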

Cytochrome P450 3A4 (Homo sapiens), sequence (P08684 whole entry, looked up): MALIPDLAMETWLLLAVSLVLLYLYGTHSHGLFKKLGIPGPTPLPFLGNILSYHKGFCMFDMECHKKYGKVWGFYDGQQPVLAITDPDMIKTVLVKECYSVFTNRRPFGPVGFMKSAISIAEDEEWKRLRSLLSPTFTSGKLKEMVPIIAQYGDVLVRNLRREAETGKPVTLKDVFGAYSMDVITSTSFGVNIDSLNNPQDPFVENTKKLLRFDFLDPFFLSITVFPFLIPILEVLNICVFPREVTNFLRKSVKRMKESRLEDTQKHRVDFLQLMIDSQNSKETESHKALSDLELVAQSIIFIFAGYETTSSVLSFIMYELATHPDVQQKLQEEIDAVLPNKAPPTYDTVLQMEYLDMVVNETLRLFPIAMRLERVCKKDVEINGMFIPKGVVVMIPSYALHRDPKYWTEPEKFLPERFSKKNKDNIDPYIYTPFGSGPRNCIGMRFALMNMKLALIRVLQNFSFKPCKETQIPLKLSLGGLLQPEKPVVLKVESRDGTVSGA

NC(=O)c1cccc([N+](=O)[O-])c1
inactive: caspase-3 activation [1] 0.906% | outcome [2] | caspase-3 activation [3] -1.74% | caspase-3 activation [4] 2% | outcome [5] | Potency [6] | Potency [7] | Potency [8] | outcome [9] | outcome [10] | outcome [11] | outcome [12] | outcome [13] | Potency [14] | Potency [15] | Potency [16] | Potency [17] | Potency [18]

CC(=O)Nc1ccccc1C
inactive: caspase-3 activation [1] 2.04% | outcome [2] | caspase-3 activation [3] 1.63% | caspase-3 activation [4] 3.57% | outcome [5] | Potency [6] | Potency [7] | Potency [8] | outcome [9] | outcome [10] | outcome [12] | Potency [14] | Potency [15] | Potency [16] | Potency [17] | Potency [18]

N#CC1(O)CCCCC1
inactive: caspase-3 activation [1] 0.158% | outcome [2] | caspase-3 activation [3] -0.143% | caspase-3 activation [4] 1.67% | outcome [5] | Potency [6] | Potency [7] | Potency [8] | outcome [9] | outcome [10] | outcome [11] | outcome [12] | outcome [13] | Potency [14] | Potency [15] | Potency [16] | Potency [17] | Potency [18]

OC/C(Br)=C(\Br)CO
inactive: caspase-3 activation [1] 0.44% | outcome [2] | caspase-3 activation [3] -0.67% | caspase-3 activation [4] 0.816% | outcome [5] | Potency [6] | Potency [7] | Potency [8] | outcome [11] | outcome [12] | outcome [13] | Potency [14] | Potency [15] | Potency [16] | Potency [17] | Potency [18]

Nc1nc2ccccc2[nH]1
inactive: caspase-3 activation [1] -0.927% | outcome [2] | caspase-3 activation [3] -0.868% | caspase-3 activation [4] 0.0156% | outcome [5] | Potency [6] | Potency [7] | Potency [8] | outcome [9] | outcome [10] | outcome [11] | outcome [13] | Potency [14] | Potency [15] | Potency [16] | Potency [17] | Potency [18]

NC=O
inactive: caspase-3 activation [1] -0.458% | outcome [2] | caspase-3 activation [3] 0.414% | caspase-3 activation [4] -1.11% | outcome [5] | Potency [6] | Potency [7] | Potency [8] | outcome [9] | outcome [10] | outcome [11] | outcome [12] | outcome [13] | Potency [14] | Potency [15] | Potency [16] | Potency [18]

O=Cc1ccc(C(=O)O)cc1
inactive: caspase-3 activation [1] 0.146% | outcome [2] | caspase-3 activation [3] -0.315% | caspase-3 activation [4] -1.79% | outcome [5] | Potency [6] | Potency [7] | Potency [8] | outcome [9] | outcome [11] | outcome [12] | Potency [14] | Potency [15] | Potency [16] | Potency [17] | Potency [18]

Cc1ccc2cccnc2c1
inactive: caspase-3 activation [1] 0.42% | outcome [2] | caspase-3 activation [3] -0.588% | caspase-3 activation [4] 5.55% | outcome [5] | Potency [6] | Potency [7] | Potency [8] | outcome [9] | outcome [10] | outcome [11] | outcome [12] | outcome [13] | Potency [14] | Potency [15] | Potency [16] | Potency [17] | Potency [18]

O=Cc1c(Cl)cccc1Cl
inactive: caspase-3 activation [1] -0.583% | outcome [2] | caspase-3 activation [3] 5.93% | caspase-3 activation [4] 1.92% | outcome [5] | Potency [6] | Potency [7] | Potency [8] | outcome [9] | outcome [10] | outcome [11] | outcome [13] | Potency [14] | Potency [15] | Potency [16] | Potency [17] | Potency [18]

Cc1ccc2nc(-c3ccc(N)cc3)sc2c1S(=O)(=O)O
inactive: caspase-3 activation [1] -3.9% | outcome [2] | caspase-3 activation [3] -4.87% | caspase-3 activation [4] -8.94% | outcome [5] | Potency [6] | outcome [19] | Potency [8] | outcome [9] | outcome [10] | outcome [11] | outcome [12] | outcome [13] | Potency [15] | Potency [16] | Potency [18]

c1ccc2[nH]cnc2c1
inactive: caspase-3 activation [1] 0.6% | outcome [2] | caspase-3 activation [3] -0.984% | caspase-3 activation [4] -0.791% | outcome [5] | Potency [6] | Potency [7] | Potency [8] | outcome [9] | outcome [10] | outcome [11] | outcome [12] | outcome [13] | Potency [14] | Potency [15] | Potency [16] | Potency [17] | Potency [18]

CC(=O)CCc1ccccc1
inactive: caspase-3 activation [1] -0.0155% | outcome [2] | caspase-3 activation [4] 0.352% | outcome [5] | outcome [20] | Potency [6] | Potency [7] | Potency [8] | outcome [9] | outcome [10] | outcome [11] | outcome [13] | Potency [15] | Potency [16] | Potency [17] | Potency [18]

C=C(C)C(=O)OCCCCCC
inactive: caspase-3 activation [1] 0.76% | outcome [2] | caspase-3 activation [3] 0.664% | caspase-3 activation [4] -0.643% | outcome [5] | Potency [6] | Potency [7] | Potency [8] | outcome [9] | outcome [11] | outcome [12] | outcome [13] | Potency [14] | Potency [15] | Potency [16] | Potency [17] | Potency [18]

C=CCCCCCC
inactive: caspase-3 activation [1] 0.339% | outcome [2] | caspase-3 activation [3] 1.37% | caspase-3 activation [4] -0.874% | outcome [5] | Potency [6] | Potency [7] | Potency [8] | outcome [9] | outcome [11] | outcome [12] | outcome [13] | Potency [16] | Potency [17] | Potency [18]

N#CCc1ccccc1[N+](=O)[O-]
inactive: caspase-3 activation [1] -0.803% | outcome [2] | caspase-3 activation [3] 1.83% | outcome [5] | outcome [20] | Potency [6] | Potency [7] | Potency [8] | outcome [9] | outcome [10] | outcome [11] | outcome [13] | Potency [14] | Potency [15] | Potency [16] | Potency [18]
